Assay outcomes deposited in PubChem BioAssay by National Center for Advancing Translational Sciences (NCATS).
HCMV inh: blocks human cytomegalovirus replication. AID 1259415. activity change, negative = inhibition, % at 57.5 µM. hit rate 4.5% among 410,000. HFF cells, HCMV-luciferase reporter, 72 h; stronger effect = lower value; in the data active = activity change below about -60%; inconclusive = no clear call, values can overlap the other calls; inactive = above about -39%; also: % is scaled to controls: 0 for no effect and ±100 for the full control effect
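Compounds were evaluated in HFFs infected with an HCMV luciferase reporter virus (MOI 1 PFU/cell). Luciferase in lysates collected 72 h post infection served as the replication measure.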
Cycloheximide cs: counter-screen hit for Shiga toxin inhibitors, cycloheximide; cell reporter, cycloheximide protein synthesis inhibition counterscreen; max response, %; hit rate 12% among 300,000; AID 2314; in the data active = max response mostly above about 13%, no sharp cut-off; inactive = mostly below about 14%; also: read at 38.3 µM for the half of the compounds with a filed dose; 0% is about no effect
Pf growth 96h: P. falciparum growth inhibition at 96 hours; P. falciparum luciferase reporter growth, 96 h; Potency, µM (top dose mostly 28.7 µM), for inactives: at the highest dose activity change, negative = inhibition, actives largely listed as inhibitors; hit rate 6.9% among 320,000; also: potency is read from the fitted curve at half-maximal effect; % is scaled to controls: 0 for no effect and ±100 for the full control effect
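Readout is luminescence from an integrated firefly luciferase in P. falciparum. Red cells, 2% hematocrit and 0.05% parasitemia final, were cultured with compound through two parasite generations (96 hours) at 37 C, 5% CO2.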
HCV inh: blocks hepatitis C virus; Huh7.5.1 HCVcc-Cre infection, luciferase reporter, 44 h; Potency, µM (doses to about 41.8 µM), without a hit: top-dose activity change, negative = inhibition, usual class: inhibitors; hit rate 3.4% among 340,000; AID 651820; also: potency is read from the fitted curve at half-maximal effect; % is scaled to controls: 0 for no effect and ±100 for the full control effect
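After 44 h co-culture of compound, cells and HCVcc-Cre (~0.5 moi), substrate is added for 15 min at room temperature and luciferase measured over 15 sec. Cells were seeded at 1,000/well and pre-cultured 4 h.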
Shiga inhibitor: blocks Shiga toxin action in Vero cells; Vero cells, Shiga toxin protein synthesis inhibition reporter; inhibition, % at 38.7 µM; hit rate 9.2% among 290,000; AID 2315; in the data active = inhibition mostly above about 28%, no sharp cut-off; inactive = mostly below about 43%; also: 0% is about no effect
Pf growth 48h: inhibits P. falciparum growth in the first generation, 48 h | P. falciparum luciferase growth in erythrocytes, 48 h | Potency, µM (top dose mostly 28.7 µM), without a hit: at the top dose activity change, negative = inhibition, hits mostly inhibitors | hit rate 5.9% among 310,000; also: potency is read from the fitted curve at half-maximal effect; % is scaled to controls: 0 for no effect and ±100 for the full control effect
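A one-generation exposure of luciferase-tagged malaria parasites in RPMI 1640/Albumax erythrocyte culture, 37 C and 5% CO2. Inhibition is inferred from decreased luminescence after adding detection reagent.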
Numbers without * were called inactive; u = inconclusive; x = no result shown; [ ] = dose if it differs, or a comment. Compounds with a hit are over-represented: about 21% of the library has one in this group of screens. Unless noted, calls follow the shape of the dose curve; as a rule, active = well fitted inhibition curve with a large enough effect; inconclusive = small, poorly fitted or top-dose-only effect, or another doubt; inactive = no such curve, though single readings can be large or run the other way.

SMILES	HCMV inh	Cycloheximide cs	Pf growth 96h	HCV inh	Shiga inhibitor	Pf growth 48h
COc1cccc(-c2nc3ccccc3c(=O)o2)c1	72	19*	x	5%	25	x
O=C(NC(=S)Nc1ccc(S(=O)(=O)N2CCCC2)cc1)c1cccs1	1	13	u	1%	0	-17%
O=C(CCn1nc(-c2ccccc2)c2ccccc2c1=O)NN1CCOCC1	-70*	-5	107%	20%	-16	9%
O=C(NC1(C(F)(F)F)N=C(c2ccccc2)N(Cc2ccccc2)C1=O)c1ccc(F)cc1 (stereo not drawn)	-21	x	x	x	x	x
COc1cccc(OC)c1C(=O)NC(=S)Nc1cc(-c2nc3ccccc3[nH]2)ccc1Cl	-31	10	u	u	44	4.1µM*
COc1ccccc1CNc1ncnc2c1cnn2-c1ccccc1	39	31*	-10%	-16%	43*	7%
Cc1cccc(C)c1OCCNC(=O)C(=O)NCc1ccco1	-23	-1	u	-9%	-3	12%
O=S(=O)(c1ccccc1)N1CCN=C1SCc1ccc(Cl)cc1	-32	7	u	1%	11	u
Cc1ccc(NC2Sc3ccccc3NC2=O)cc1 (stereo not drawn)	42	22*	486%	0%	41*	211%
O=C(/C=C/c1cccc(Br)c1)NC1CCN(Cc2ccccc2)CC1	u	-8	u	u	-6	u
CCCCOc1ccc(CNC(=O)CCCN2C(=O)CSc3c2c(C)nn3-c2ccccc2)cc1	-70*	x	x	x	x	x
Cc1ccc(C(=O)NC2CC3CCCC(C2)N3Cc2ccccc2)cc1 (stereo not drawn)	61	-2	u	9%	15	u
CCN1C(=O)[C@@H]2[C@@H](c3ccc(-c4ccc(F)cc4)cc3)N3CCCC[C@@]3(C(=O)OC)[C@@H]2C1=O	21	x	u	-2%	x	10µM*
Cc1cccc(NC(=O)c2c(Br)sc3c2CCCC3)c1	0	x	x	x	x	x
CCCc1nc2ccc(NC(=O)c3ccco3)cc2c(=O)n1Cc1ccc(Cl)cc1	11	12	u	-20%	41	1.3µM*
O=C(Nc1ccc2ccccc2c1)C(c1ccccc1F)n1c(=O)c(-c2cc3ccccc3[nH]2)nc2ccccc21 (stereo not drawn)	-6	x	x	x	x	x
COc1ccc(CCNc2nc3ccccc3n3nnnc23)cc1OC	159	11	7%	1%	14	x
Cc1ccccc1C(=O)NCC(=O)NC1CC1	13	x	x	18%	x	x
CCc1ccccc1NC(=O)c1ccc2c(O)c(S(=O)(=O)c3ccc(OC)cc3)c(=O)[nH]c2c1	20	8	u	9%	-1	31%
C[C@@H](C(=O)Nc1ccc2ccccc2c1)[C@@H]1C[C@@]1(C)[C@@H](NC(=O)c1ccccc1)c1ccccc1	15	7	13µM*	4%[8.37 µM]	10	u
C=CCC1(CC=C)CCCN1C(=O)C1CCC(=O)N(CCc2ccccc2)C1 (stereo not drawn)	110	77*	u	-17%	102*	u
CCCCCCCCCCCCOCCCN	x	x	u	x	x	-11%
Cc1ccc(-n2c(C)c(C)c3c(NCCCO)ncnc32)cc1	19	45*	89%	u	120*	95%
COc1cc2c(c(OC)c1OC)-c1ccc(O)c(=O)cc1[C@@H](N)CC2	-32	x	43%	-14%	x	u
Cc1ccc(C2CC(C(F)(F)F)n3nc(C(=O)NCc4c(C)nn(C)c4C)c(Cl)c3N2)cc1 (stereo not drawn)	u	-3	139%	8.9µM*	-1	u
SMILES	HCMV inh	Cycloheximide cs	Pf growth 96h	HCV inh	Shiga inhibitor	Pf growth 48h
CC(=O)Cc1nsc(NC(=O)c2ccc(COc3ccccc3C)o2)n1	51	-4	-28%	6%	-6	16%
COCc1c(C#N)c(NCc2cc(OC)c(OC)c(OC)c2)nc(C)c1[N+](=O)[O-]	-34	-3	2%	11µM*	28	-14%
Cc1ccc(CC2CC(=O)N(Cc3ccco3)C2=O)cc1 (stereo not drawn)	-13	-1	19%	10%	-10	0%
COc1cc(OC)cc(-c2nc3ccccc3c(=O)o2)c1	-10	-3	40%	11%	14	-11%
O=c1[nH]c2ccccc2n1CCCSCCCn1c(=O)[nH]c2ccccc21	-66*	0	9.3µM*	u	16	u
O=C(O)CCC(=O)Nc1sc2c(c1C(=O)Nc1ccccc1)CCCCC2	95	10	2.3µM*	-11%	40*	10%
CC(C)CN(C(=O)COC(=O)c1ccccn1)c1c(N)n(Cc2ccccc2)c(=O)[nH]c1=O	-11	x	-1%	3%	x	-22%
CC(=O)Nc1ccc(C(=O)Cn2nnc3ccccc3c2=O)cc1	75	13*	4%	x	50*	55%
CN1CCc2c(sc(NC(=O)C3CCN(S(=O)(=O)c4cccs4)CC3)c2C(N)=O)C1	-23	x	-15%	-1%	x	-19%
COc1cccc(NC(=O)c2oc3ccccc3c2NC(=O)c2ccccc2C)c1	-7	x	x	x	x	x
Cc1ccc(-c2nnn(CC(=O)N(CC3CCCO3)C(C(=O)NC3CCCC3)c3ccc(F)cc3)n2)o1 (stereo not drawn)	-18	3	x	-9%	-12	12µM*
COc1ccc(/C=C2\SC(=S)N(CCCC(=O)NNC(=O)c3ccccc3O)C2=O)cc1	-75*	1	-3%	u	-8	u
COc1ccc(-c2cc(N)n(S(=O)(=O)c3c(F)c(F)c(F)c(F)c3F)n2)cc1OC	-102*	14*	u	u	33*	u
Cc1ccc(CN2C3CCCC2CC(NC(=O)c2ccc(F)cc2)C3)cc1 (stereo not drawn)	8	2	25%	-9%	-11	10µM*
CCc1cc(=O)oc2c(CN3CCN(C)CC3)c(O)ccc12	20	-4	-8%	15%	-11	0%
O=C(/C=N/O)Nc1cccnc1	52	-3	u	-2%	18	-5%
N#Cc1ccsc1NC(=O)CCc1ccccc1	57	32*	-4%	u	68*	98%
